Laboratory results from ChEMBL document CHEMBL4513216, “Probing the Open Global Health Chemical Diversity Library for Multistage-Active Starting Points for Next-Generation Antimalarials” (ACS Infect Dis, 2020).
Hit rate of the full screen: of about 68,000 compounds, about 2,700 (4%) showed an effect of 50% or more. The sample as a whole holds a higher share of strong results than the screen did.

Each compound was assayed on Plasmodium berghei (assay: Screen against P. berghei liver stage (PbLuc), transformed with Luciferase, at 2uM). Conditions: tested at 2 uM.
Assay type: functional, HepG2

**Q.** For `CC(C)c1nccn1CCC(=O)N1CCCC1c1cccn1C` (stereo unspecified), which INHIBITION is on record?
**A.** The INHIBITION was 22%.

**Q.** With `Cc1cc(C)n(C2=NC(NCCCO)c3c(sc4c3CCCC4)N2)n1` (stereo unspecified) as the compound, how does the INHIBITION read?
**A.** Its INHIBITION is 30.54%.

**Q.** Which INHIBITION does the source give for `O=C(O)[C@@H]1CN(C(=O)CN2Cc3ccccc3C2)C[C@H]1c1ccncc1` here?
**A.** The INHIBITION was 27.42%.

**Q.** With `CN(C)Cc1cc(=O)n2c(n1)CN(C(=O)c1ccc[nH]1)CCC2` as the compound, how does the INHIBITION read?
**A.** The INHIBITION was -16.33%.

**Q.** `COc1ccc(-c2cn([C@H](CO)CC(C)C)nn2)cn1` was tested. Which INHIBITION did it give?
**A.** Its INHIBITION is 79.9%.

**Q.** `Cc1cnc(CNCc2cnc(-c3ccccc3C)s2)cn1` was tested. Which INHIBITION did it give?
**A.** Its INHIBITION is 58.53%.

**Q.** For `Cc1cnc(N2CCc3cc(C(=O)O)c(N(C)C)nc3CC2)nc1`, which INHIBITION is on record?
**A.** Its INHIBITION is -1.81%.

**Q.** Which INHIBITION does the source give for `CCc1nc2c(NCC3COc4c(cccc4OC)C3)ncnc2o1` (stereo unspecified) here?
**A.** Its INHIBITION is 1.39%.

**Q.** For `CCc1csc(C2CCCN(C(=O)c3ccc(=O)n(CC)n3)C2)n1` (stereo unspecified), which INHIBITION is on record?
**A.** Its INHIBITION is 60.09%.

**Q.** How did the INHIBITION turn out when `Cc1nc(NCC23CCCN2CCC3)cc(C2CCCNC2)n1` (stereo unspecified) was run?
**A.** Its INHIBITION is 35.46%.

**Q.** Which INHIBITION does the source give for `O=C(c1[nH]nc2c1CCCC2)N1CCC(OCCN2CCCCC2)C1` (stereo unspecified) here?
**A.** The INHIBITION was 8.14%.

**Q.** For `O=C([C@@H]1CCO[C@@H]2CCN(Cc3cccs3)C[C@H]21)N1CCCCO1`, which INHIBITION is on record?
**A.** Its INHIBITION is 27.44%.

**Q.** How did the INHIBITION turn out when `CN(C)Cc1cnc2n1CCN(C(=O)Cc1ccc(F)cc1)CC2` was run?
**A.** The INHIBITION was 8.41%.

**Q.** `Cc1nn(-c2ccccc2)c(C)c1CNC(=O)NC1CC1` was tested. Which INHIBITION did it give?
**A.** The INHIBITION was 28.73%.

**Q.** For `Cc1ccccc1SC1CCN(C(=O)C2[C@H]3CNC[C@@H]23)CC1` (stereo partly specified), which INHIBITION is on record?
**A.** The INHIBITION was 2.49%.

**Q.** For `O=C(NCCCn1ccnc1)N1CCCC1c1ccncc1` (stereo unspecified), which INHIBITION is on record?
**A.** The INHIBITION was -1.27%.

**Q.** How did the INHIBITION turn out when `O=C([C@H]1C[C@H]2OCC[C@H]2N(CC2CC2)C1)N1CCCCO1` was run?
**A.** Its INHIBITION is -11.4%.

**Q.** How did the INHIBITION turn out when `Cc1cc(C)n(C2CN(CC(O)c3cc(F)ccc3F)C2)n1` (stereo unspecified) was run?
**A.** Its INHIBITION is 53.98%.

**Q.** `c1ccc2c(c1)SCCC2NCc1ccc(N2CCOCC2)cc1` (stereo unspecified) was tested. Which INHIBITION did it give?
**A.** Its INHIBITION is 15.16%.

**Q.** How did the INHIBITION turn out when `Cc1nc(CNC(=O)NC(C)c2ccc3c(c2)OCCO3)cs1` (stereo unspecified) was run?
**A.** The INHIBITION was 21.69%.

**Q.** With `COc1cc(C(=O)N2CC(Oc3ccccc3Cl)C2)ccn1` as the compound, how does the INHIBITION read?
**A.** Its INHIBITION is 14.88%.

**Q.** With `COC(=O)C(C)(C)NC(=O)C1CC(=O)N(CC(C)C)C1` (stereo unspecified) as the compound, how does the INHIBITION read?
**A.** Its INHIBITION is 49.16%.

**Q.** With `Cc1cnc(NC(=O)NC(CCO)c2cccs2)s1` (stereo unspecified) as the compound, how does the INHIBITION read?
**A.** The INHIBITION was -11.51%.

**Q.** For `COCCN1CCN(Cc2cccc(C(=O)N(C)C)c2)CC1`, which INHIBITION is on record?
**A.** The INHIBITION was 21.83%.

**Q.** How did the INHIBITION turn out when `CCC(=O)Nc1cccc(OCC(=O)N(C)Cc2nc(C)c[nH]2)c1` was run?
**A.** Its INHIBITION is 53.13%.

**Q.** Which INHIBITION does the source give for `Cc1nc(C)c(-c2ccn(CC(=O)Nc3cnn(C)n3)n2)s1` here?
**A.** Its INHIBITION is 8.05%.

**Q.** With `CC(C)c1nccn1C1CCCN(C(=O)c2ccsc2)C1` (stereo unspecified) as the compound, how does the INHIBITION read?
**A.** Its INHIBITION is -12.41%.

**Q.** Which INHIBITION does the source give for `CCn1ncc2c1CCCC2NCc1ccc(OC)c(F)c1` (stereo unspecified) here?
**A.** The INHIBITION was 57.81%.

**Q.** With `O=C1NC[C@@]2(C(=O)O)CN(Cc3cccc(CN4CCOCC4)c3)C[C@@H]12` as the compound, how does the INHIBITION read?
**A.** Its INHIBITION is 34.46%.

**Q.** How did the INHIBITION turn out when `O=C(C1CCOC1)N1CCN(Cc2ccncc2)c2ncccc2C1` (stereo unspecified) was run?
**A.** The INHIBITION was 31.08%.

**Q.** With `CN1CCC2(CCN(C(=O)c3ccccc3)CC2)C1` as the compound, how does the INHIBITION read?
**A.** Its INHIBITION is 39.18%.

**Q.** How did the INHIBITION turn out when `COCCN(CC1CC1)c1nc(CCN)nc2sc(C)c(C)c12` was run?
**A.** The INHIBITION was 13.65%.

**Q.** `Cc1nc(Cn2c(=O)cnc3ccccc32)n(C)n1` was tested. Which INHIBITION did it give?
**A.** The INHIBITION was -48.07%.

**Q.** How did the INHIBITION turn out when `COC1CCN(C(=O)c2ccccc2NCc2cccnc2)CC1` was run?
**A.** The INHIBITION was 54.77%.

**Q.** For `c1ccc(OC2CCCC2)c(CNC2CCc3ncnn3C2)c1` (stereo unspecified), which INHIBITION is on record?
**A.** Its INHIBITION is -12.48%.

**Q.** `COc1nc2ccn(CCc3scnc3C)c(=O)c2cc1C#N` was tested. Which INHIBITION did it give?
**A.** Its INHIBITION is 0.31%.

**Q.** For `Clc1cnccc1NCc1cccc(COC2CCOCC2)c1`, which INHIBITION is on record?
**A.** Its INHIBITION is 68.73%.

**Q.** With `CCc1nc(CN2CCCC(N(C)CCc3cccs3)C2)no1` (stereo unspecified) as the compound, how does the INHIBITION read?
**A.** Its INHIBITION is -14.04%.

**Q.** With `Cc1ccc(-c2ccc(Cl)nn2)cc1S(N)(=O)=O` as the compound, how does the INHIBITION read?
**A.** Its INHIBITION is -62.18%.

**Q.** For `CNC(=O)c1ccc(S(=O)(=O)NCCc2ccccn2)cc1`, which INHIBITION is on record?
**A.** Its INHIBITION is 24.15%.

**Q.** For `O=S(=O)(NCC1(O)CCOCC1)c1c(F)cccc1F`, which INHIBITION is on record?
**A.** Its INHIBITION is 43.15%.

**Q.** How did the INHIBITION turn out when `Cc1ccc(N2CCCC(NCC(=O)NCC3CC3)C2)nn1` (stereo unspecified) was run?
**A.** The INHIBITION was 42.92%.

**Q.** With `COc1coc(CN2CCCC(CCc3ccc(F)cc3)C2)cc1=O` (stereo unspecified) as the compound, how does the INHIBITION read?
**A.** The INHIBITION was 30.44%.

**Q.** For `CC(C)COC1CC2(CCN(C(=O)Cc3ccccn3)CC2)C1`, which INHIBITION is on record?
**A.** The INHIBITION was -9.07%.

**Q.** For `CC(=O)N(Cc1noc(C)n1)C1CCN(CC(=O)N(C)C2CC2)C1` (stereo unspecified), which INHIBITION is on record?
**A.** The INHIBITION was -3.97%.

**Q.** Which INHIBITION does the source give for `O=C(Nc1cnc2n1CCCC2)c1cccc(-n2cnnc2)c1` here?
**A.** The INHIBITION was 50.91%.

**Q.** How did the INHIBITION turn out when `CC(NC(=O)Cn1ccc(=O)n(C)c1=O)c1cc(F)ccc1F` (stereo unspecified) was run?
**A.** The INHIBITION was 16.25%.

**Q.** With `O=C(Nc1cc(CCC2CCN(CCO)CC2)ccn1)c1ccccn1` as the compound, how does the INHIBITION read?
**A.** Its INHIBITION is 35.19%.

**Q.** `CC(C)NC(=O)[C@@]12CCO[C@@H]1CCN(Cc1ccc3c(c1)OCO3)C2` was tested. Which INHIBITION did it give?
**A.** Its INHIBITION is 50.85%.

**Q.** With `O=c1[nH][nH]c2cn(-c3ccccc3)c(=O)n12` as the compound, how does the INHIBITION read?
**A.** Its INHIBITION is -73.41%.

**Q.** With `Cc1cc(NC(=O)NC2CCCc3c2cnn3CCO)n(C)n1` (stereo unspecified) as the compound, how does the INHIBITION read?
**A.** The INHIBITION was 32.55%.
